“And” between values parts separate entries of the source, which are not always exact repeats. Equal entries are not always repeated. The source holds several records for some structures; these can differ, active in one and inactive in another. The source made the active and inactive calls. Rule for the calls: active = hit-call score of the fitted dose curve at least 0.9, where 1 is the maximum; inactive = score below 0.9.
Assay: ATG_AP_1_CIS: Attagene CIS-FACTORIAL HepG2 Assay for human Activator Protein 1 (AP-1) (AID 2282931)
Details: HepG2 Attagene cis-factorial AP-1 reporter mRNA; actives raise or lower the signal
Experimental: ATG_CIS is a cell-based, multiplexed-readout assay that uses HepG2, a human liver cell line, with measurements taken at 24 hours after chemical dosing in a 24-well plate.ATG_AP_1_CIS is one of 52 assay component(s) measured or calculated from the ATG_CIS assay. It is designed to make measurements of mRNA induction, a form of inducible reporter, as detected with fluorescence intensity signals by Reverse transcription polymerase chain reaction (RT-PCR) and Capillary electrophoresis technology.Data from the assay component ATG_AP_1_CIS was analyzed into 1 assay endpoint. This assay endpoint, ATG_AP_1_CIS, was analyzed with bidirectional fitting relative to DMSO as the negative control and baseline of activity. Using a type of inducible reporter, measures of mRNA for gain or loss-of-signal activity can be used to understand the reporter gene at the transcription factor-level as they relate to the gene FOS and JUN. Furthermore, this assay endpoint can be referred to as a primary readout, because this assay has produced multiple assay endpoints where this one serves a reporter gene function. To generalize the intended target to other relatable targets, this assay endpoint is annotated to the dna binding intended target family, where the subfamily is basic leucine zipper.
Human liver HepG2 cells are transiently transfected with multiple reporter transcription units (MRTUs) in 6-well plates using FuGene 6 reagent (Roche; 3 ml FuGene/1 mg DNA). The MRTU constructs are regulated by a cis-regulating element (promoter). […] A major difference between the CIS and TRANS system is that in CIS activities of endogenous TFs are measured, whereas the TRANS assay evaluates changes in activities of exogenous, chimeric NR-Gal4 proteins. […] At the end of 24 hour incubation, total RNA was isolated using TriZol reagent (Invitrogen). The isolated RNA is then reverse-transcribed using oligo(dT) primer and Mo-MLV reverse transcriptase (Invitrogen) with DNAse I (Ambion) treatment for 30 min. The one-tenth of the produced cDNA was amplified by PCR using Taq DNA polymerase (Invitrogen) and two reporter sequence-specific primers. The PCR products were fluorescently labeled by primer extension with 6-arboxyfluorescein (6-FAM) 5'-labeled reporter sequence-specific primer (2 min at 95 C, 20 s at 68 C and 10 min at 72 C) and these products were digested with 5U of HpaI (New England Biolabs) for 2h at 37 C. The fragments were purified using Qiaquick PCR columns (Qiagen), analyzed on an ABI 3130xL genetic analyzer (Applied Biosystems) with peak positions identified by using a set of X-rhodamine (ROX)-labeled MapMarker1000 molecular weight standards (BioVentures). The raw capillary electrophoresis data was processed using Attagraph software (Attagene).
With `COc1ccc2cc(S(=O)(=O)N[C@H](CC(=O)N[C@H](Cc3ccc(CN4[C@H](C)CCC[C@@H]4C)cc3)C(=O)N(C)C(C)C)c3ccc4c(c3)OCO4)ccc2c1` the AC50 was 11 µM (active). In the case of `CN(C[C@@H](CC[N+]12CCC(C3CCCCC3)(CC1)CC2)c1ccc(Cl)c(Cl)c1)C(=O)c1cc(C(F)(F)F)cc(C(F)(F)F)c1`, the outcome was “inactive”. With `CC[C@@H]1C[C@H](N(Cc2cc(C(F)(F)F)cc(C(F)(F)F)c2)C(C)=O)c2cc(C(F)(F)F)ccc2N1C(=O)OC(C)C` the outcome was “inactive”. For `O=C(O)Cc1cc(I)c(Oc2ccc(O)c(I)c2)c(I)c1`, the AC50 was 160 µM (active) and 100 µM (active) and 74.8 µM (active) and the outcome was “inactive”. In the case of `CCOC(=O)O[C@H](C)OC(=O)c1ccc2c(c1)cc(C(=O)NC1CCN(C(C)C)CC1)n2Cc1cc(-c2ccc(Cl)s2)on1`, the outcome was “inactive”. With `CCO[Si](CCCNC(N)=O)(OCC)OCC` the outcome was “inactive”. For `CCCCCCCCCCCCO`, the outcome was “inactive”. In the case of `Oc1ccc2ccccc2c1`, the outcome was “inactive”. In the case of `c1ccc2n[nH]nc2c1`, the outcome was “inactive”. In the case of `CCCC(=O)OCCC(C)C`, the outcome was “inactive”. With `C[C@]12CC[C@@H]3c4ccc(O)cc4CC[C@H]3[C@@H]1CCC2=O` the AC50 was 24.5 µM (active) and the outcome was “inactive”. For `O=CCCCC=O`, the outcome was “inactive”. With `CC(C)(c1cc(Br)c(O)c(Br)c1)c1cc(Br)c(O)c(Br)c1` the AC50 was 58.4 µM (active) and 53.2 µM (active). With `Cc1ccc(C(C)C)cc1` the outcome was “inactive”. With `C[C@]12CC[C@@H]3c4ccc(O)cc4CC[C@H]3[C@@H]1CC[C@H]2O` the outcome was “inactive”. With `O=C(OCCCCCCOC(=O)c1ccccc1)c1ccccc1` the outcome was “inactive”. For `CC/C(=C(/CC)c1ccc(O)cc1)c1ccc(O)cc1`, the AC50 was 13.8 µM (active) and 11.1 µM (active) and 14.4 µM (active) and the outcome was “inactive”. In the case of `O=c1ccc2ccccc2o1`, the outcome was “inactive”. With `CO[C@H]1/C=C/O[C@@]2(C)Oc3c(C)c(O)c4c(O)c(c(/C=N/N5CCN(C)CC5)c(O)c4c3C2=O)NC(=O)/C(C)=C\C=C\[C@H](C)[C@H](O)[C@@H](C)[C@@H](O)[C@@H](C)[C@H](OC(C)=O)[C@@H]1C` the outcome was “inactive”. In the case of `CCN(Cc1cccc(S(=O)(=O)O)c1)c1ccc(C(=C2C=CC(=[N+](CC)Cc3cccc(S(=O)(=O)O)c3)C=C2)c2ccccc2S(=O)(=O)[O-])cc1`, the outcome was “inactive”. In the case of `CCCCCCCCOc1ccc(C(=O)c2ccccc2)c(O)c1`, the outcome was “inactive”. In the case of `O=c1[nH]sc2ccccc12`, the outcome was “inactive”. In the case of `O=C(Nc1ccc(Cl)cc1)Nc1ccc(Cl)c(Cl)c1`, the AC50 was 10.5 µM (active). With `O=C1c2ccccc2C(=O)N1CCc1noc(-c2ccc(CN3CCCCCC3)s2)n1` the AC50 was 24.7 µM (active). With `O=C(O)c1ccccc1C(=O)OCc1ccccc1` the outcome was “inactive”. In the case of `COc1cccc([C@H](O)C2CCN(CCc3ccc(F)cc3)CC2)c1OC`, the outcome was “inactive”. With `Cc1cc2c(cc1C(F)(F)F)N(C(=O)Nc1ccc(Oc3cccnc3C)nc1)CC2` the outcome was “inactive”. For `CCCCCc1ccc(N)cc1`, the AC50 was 25.9 µM (active) and the outcome was “inactive”. In the case of `CC1(C)NC(=O)N(c2ccc([N+](=O)[O-])c(C(F)(F)F)c2)C1=O`, the outcome was “inactive” and the AC50 was 39.2 µM (active). With `CN1C(=O)CC[C@H]1c1cccnc1` the outcome was “inactive”. For `CCCCCCCCOC(=O)c1cc(O)c(O)c(O)c1`, the AC50 was 6.37 µM (active). In the case of `Cc1ncc(CO)c(CO)c1O`, the outcome was “inactive”. With `OC12N=C(c3ccccc3)SC1Cc1cc(Cl)ccc12` (stereo not given) the AC50 was 3.8 µM (active). For `CCCCCCCCN(C)CCCCCCCC`, the outcome was “inactive”. With `Cc1c2ccccc2c(C)c2c1ccc1ccccc12` the AC50 was 25.5 µM (active).
